Consider 54 molecules from PubChem BioAssay AID624125 (The Scripps Research Institute Molecular Screening Center, 2012).

Screen size: about 360,000 compounds; about 2,600 (0.72%) were called active.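 The calls were made as follows: active = inhibition above its plate's cutoff, the mean inhibition of sample wells plus 3 SD (cut at about 27% in these data); inactive = the rest.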 The sample as a whole holds a higher share of actives than the screen did.

Muscarinic acetylcholine receptor M4 (Homo sapiens), sequence (P08173 whole entry, looked up): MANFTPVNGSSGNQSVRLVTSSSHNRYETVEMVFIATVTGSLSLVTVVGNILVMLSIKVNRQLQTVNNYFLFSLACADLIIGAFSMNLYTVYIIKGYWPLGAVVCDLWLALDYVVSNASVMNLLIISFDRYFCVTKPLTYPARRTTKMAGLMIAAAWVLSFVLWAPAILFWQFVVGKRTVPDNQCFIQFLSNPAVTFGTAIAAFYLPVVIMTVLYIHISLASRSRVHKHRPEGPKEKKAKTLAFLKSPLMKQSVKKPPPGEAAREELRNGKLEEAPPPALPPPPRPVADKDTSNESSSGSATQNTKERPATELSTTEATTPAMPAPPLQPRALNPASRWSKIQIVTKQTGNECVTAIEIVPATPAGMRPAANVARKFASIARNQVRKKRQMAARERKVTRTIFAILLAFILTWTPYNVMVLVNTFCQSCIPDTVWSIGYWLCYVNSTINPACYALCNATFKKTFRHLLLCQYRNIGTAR

This assay addresses Muscarinic acetylcholine receptor M4 (Homo sapiens) (UniProt P08173). The experiment in a line: human M4 muscarinic receptor antagonists, primary screen, CHO cells, Fluo-8 calcium fluorescence (AID 624125).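 Also: 0% = acetylcholine EC80 with DMSO and 100% = DMSO without agonist.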 The note with it: CHO-hM4 cells, ACh EC80, Fluo-8 calcium fluorescence; at 3 µM; hits give high values.
One may read the inhibition as the drop in the measured response relative to a control, in per cent. As to `COc1cc(NC(=S)NNC(=O)CC(C)C)c(OC)cc1Cl`, the inhibition is -7.19% (inactive).
In the case of `COc1cccc(OCC(=O)NNC(=O)c2cnccn2)c1`, the inhibition is 12.6% (inactive).
On to `CCCCN1C(N)=NC[C@@H]1CC1CCCCC1`, for which the inhibition is -1.98% (inactive).
With `Cc1cccc(CS(=O)(=O)c2ncc(Cl)c(C(=O)Nc3ccc(F)cc3)n2)c1`, the inhibition is 33.5% (active).
To `Cc1ccc(S(=O)(=O)N2CCN(C(=O)COC(=O)CNC(=O)c3ccc(C(C)(C)C)cc3)CC2)c(C)c1` belongs 1.62% (inactive); to `CC(OC(=O)c1ccc(NS(=O)(=O)c2ccc3[nH]c(=O)[nH]c3c2)cc1)C(=O)Nc1cccc(Cl)c1Cl` (centres undefined), 5.91% (inactive).
Turning to `CCN(CC)P(=O)(C(NC(=O)OC)C(F)(F)C(F)(F)C(F)(F)C(F)F)N(CC)CC` (centres undefined), the inhibition was 2.64% (inactive).
To `CC1O[C@@H](OC2C(O)C(C)O[C@H](OC(=O)[C@]34CCC(C)(C)C[C@H]3C3=CCC5[C@@]6(C)CC(O)C(O[C@@H]7OC(CO)C(O)[C@@H](O)[C@@H]7O)[C@@](C)(C(=O)O)C6CC[C@@]5(C)[C@]3(CO)CC4)C2O[C@H]2OC(C)[C@@H](O[C@@H]3OCC(O[C@@H]4OC(CO)C(O)[C@H](O)C4O)[C@@H](O)[C@@H]3O)[C@H](O)C2O)C(O)C(O)C1O` (some centres undefined) belongs 4.49% (inactive).
Regarding `CCCOc1ccc(F)cc1-c1cc(C(=O)NCc2ccc(F)cc2)[nH]n1`, the inhibition was -9.17% (inactive).
To `CCCCCC(O)(CCN1CCCCC1)c1ccccc1` (centres undefined) belongs 98.9% (active); to `CCCCSc1nc2c(c(=O)n1CC)SC(C)C2` (centres undefined), -22.6% (inactive); to `CCOc1ccc(NS(=O)(=O)c2ccc(C(=O)NCC(c3ccccc3OC)N3CCCC3)cc2)cc1` (centres undefined), 40.8% (active).
Turning to `CN(C)c1ccc(/C=C2\NC(=S)N(Cc3ccccc3)C2=O)cc1`, the inhibition is 44.5% (active).
Turning to `O=C(NCc1ccccc1)[C@H]1C[C@@H]1[C@H](NP(=O)(c1ccccc1)c1ccccc1)c1ccccc1`, the inhibition was -6.36% (inactive).
Turning to `O=C(CN1CCCCCC1)Nc1ccc(Cl)cc1F`, the inhibition was -14.1% (inactive).
Turning to `CCOc1ccccc1NC(=S)C(=C([O-])c1ccc2c(c1)OCCO2)[n+]1ccc(CC)cc1`, the inhibition is -1.01% (inactive).
For the molecule `O=C1C=C(c2ccc(Cl)cc2)C(=O)N1Nc1ccccc1`, the inhibition is 32% (active).
`C=C(C)c1cccc(C(C)(C)NC(=O)NC2CCCC2)c1`: the inhibition was 4.8% (inactive).
On to `COc1cccc2c1OCC(CN1CCN(C3CCCCC3)C(CCO)C1)=C2` (centres undefined), for which the inhibition was 26.6% (active).
Turning to `COc1ccc(OCCCCN2CCC(C)CC2)cc1`, the inhibition is 9.1% (inactive).
For the molecule `CCNc1nc(Oc2ccc(C(=O)OC)cc2)nc(N2CCOCC2)n1`, the inhibition is 2.43% (inactive).
On to `COc1cccc(CNCCc2c[nH]c3ccccc23)c1OCc1ccccc1F`, for which the inhibition is 27.2% (active).
In the case of `O=C(CNS(=O)(=O)c1ccc(Br)s1)NCc1ccc2c(c1)OCO2`, the inhibition is 1.5% (inactive).
Next, `CC1CN(S(=O)(=O)c2ccccc2)C(C)CN1S(=O)(=O)c1ccccc1` (centres undefined): -4.76% (inactive).
For the molecule `O=C(CNS(=O)(=O)c1ccc(Br)s1)N1CCN(C(=O)c2ccco2)CC1`, the inhibition is -1.1% (inactive).
For the molecule `C=CCn1c(N)cc(=O)nc1SCC(=O)Nc1cccc2ccccc12`, the inhibition is 0.21% (inactive).
Next, `O=C(CN1CCOc2ccccc21)N1CCC(Cc2ccccc2)CC1`: -1.37% (inactive); `COC(=O)c1sccc1NC(=O)CC1C(=O)NCCN1C(=O)Nc1ccc(F)cc1F` (centres undefined): -7.71% (inactive).
As to `CCOC(=O)N(Cc1ccccc1)C1CC1`, the inhibition is 2.24% (inactive).
On to `CCOc1ccc(N(CC)S(=O)(=O)c2cccc3nsnc23)cc1`, for which the inhibition was 4.82% (inactive).
To `CCOC(=O)C(CC)Sc1ncnc2c1nnn2-c1ccc(F)cc1` (centres undefined) belongs -1.34% (inactive); to `CN(C(=O)CN(CCO)CC(=O)N(C)C(C)(C)Cc1ccccc1)C(C)(C)Cc1ccccc1`, 28.1% (active).
As for `O=C(COc1ccc(S(=O)(=O)NCc2ccccc2)cc1)N1CCOCC1`, the inhibition is 4.93% (inactive).
Next, `Cc1ccc2[nH]cc(CCCN3C(=O)c4ccccc4C3=O)c2c1`: -6.81% (inactive).
To `CN(CC#CCC(c1ccccc1)c1ccccc1)C(C)(C)C` belongs 78.5% (active).
Take `O=S(=O)(c1cccc(-c2cn3ccccc3n2)c1)N1CCCC1`: the inhibition is -2.49% (inactive).
Consider `O=C(Cc1csc(Nc2nc(=S)[nH]c3ccccc23)n1)NCCCN1CCN(c2cccc(Cl)c2)CC1`, for which the inhibition was 32.6% (active).
Take `Cc1ccc(C(=O)O)cc1S(=O)(=O)NCC1CCCO1` (centres undefined): the inhibition is 0.46% (inactive).
To `Cc1nc2c(OCc3ccc(Cl)cc3Cl)cccn2c1N(C)CC1CC1` belongs 38% (active).
Next, `CC1(C)C2CC[C@]3(C)C(CC=C4[C@@H]5C[C@@](C)(CO)CC[C@]5(C(=O)O)CC[C@]43C)[C@@]2(C)CC[C@@H]1O` (some centres undefined): 45.8% (active).
Regarding `CC(C)(C)NC(=O)/C(=C/c1cccnc1)NC(=O)c1ccco1`, the inhibition was -1.31% (inactive).
Next, `Cn1c(Cc2cccc3ccccc23)nnc1SCC(=O)N1CCN(c2cccc(Cl)c2)CC1`: -1.27% (inactive); `Cc1nc2c(OCc3cccc(Cl)c3)cccn2c1N(C)CC1CC1`: 8.19% (inactive); `Cc1cc(=O)n2nc(N3CCCC3C(=O)NCCCN3CC(C)CC(C)C3)sc2n1` (centres undefined): -11.3% (inactive).
To `CCCCN1C(=O)/C(=C2/C=CC=CN2C)SC1=S` belongs 28.7% (active); to `Cc1ccc(OCc2cc(C(=O)N(C)CCn3ccnc3C)no2)cc1C`, -0.14% (inactive); to `C#CCNC(=O)C1=C[C@@H](c2ccccc2)[C@H](CCCO)[C@@H](OCC)O1`, 12.4% (inactive).
On to `COC(=O)c1ccccc1NC(=O)C1CC(=O)N(c2ccc(OC)cc2)C1` (centres undefined), for which the inhibition was -8.44% (inactive).
With `Cc1ccc(CN2CCN(Cc3ccc(OCCO)cc3)CC2CCO)o1` (centres undefined), the inhibition is 2.78% (inactive).
Consider `CCN(CC(=O)Nc1ccccc1OC)C(=O)CC1CC2CCC1C2` (centres undefined), for which the inhibition is 0.94% (inactive).
Next, `CCOC(=O)c1ccccc1NC(=O)COC(=O)CCC(=O)N1CCOCC1`: 2.73% (inactive); `COc1ccc(NC(=O)C[C@H]2C(=O)N(CCc3ccccc3)C[C@@H]2C)cc1`: -7.17% (inactive).
`COc1ccccc1CNc1nc(Nc2ccccc2Cl)c2sccc2n1`: the inhibition was 3.54% (inactive).
On to `O=C(NCCCc1ccccc1)c1cc(COc2c(F)cccc2F)on1`, for which the inhibition was -4.04% (inactive).
